An excerpt weighted towards active compounds, which were near 18% of everything screened.
LDHA inh: blocks human lactate dehydrogenase A. 0.15% of 480,000 active. purified LDHA, NADH/diaphorase-resazurin fluorescence; hits give low values. activity change, % (values are at about 110 or 230 µM). P00338; in the data active = activity change below about -30%; inconclusive = mostly about -25% to -30%;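 note: plate controls were DMSO wells for no effect and wells without enzyme for full effect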
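Human LDH5 at 2 nM final in Tris HCl pH 7.4 with 0.06 mM NADH and 0.2 mM pyruvate, reacted 5 minutes at room temperature. Remaining NADH coupled via diaphorase/resazurin; resorufin fluorescence read at 0 and 20 minutes, normalized to enzyme-free and DMSO wells.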
RORgamma inh: blocks mouse ROR gamma transcriptional activity | P51450 | Drosophila S2 Gal4-RORgamma UAS-luciferase reporter, 20 h | Potency, µM (titrated, usually from 53.6 µM), inactives show top-dose activity change, negative = inhibition, most hits filed as inhibitors | 5.4% of 310,000 active; note: potency is the fitted concentration of half-maximal effect; nearly all actives have a fitted effect of over 60% in size
Target sequence (P51450 whole entry, looked up, the tested form may be a part): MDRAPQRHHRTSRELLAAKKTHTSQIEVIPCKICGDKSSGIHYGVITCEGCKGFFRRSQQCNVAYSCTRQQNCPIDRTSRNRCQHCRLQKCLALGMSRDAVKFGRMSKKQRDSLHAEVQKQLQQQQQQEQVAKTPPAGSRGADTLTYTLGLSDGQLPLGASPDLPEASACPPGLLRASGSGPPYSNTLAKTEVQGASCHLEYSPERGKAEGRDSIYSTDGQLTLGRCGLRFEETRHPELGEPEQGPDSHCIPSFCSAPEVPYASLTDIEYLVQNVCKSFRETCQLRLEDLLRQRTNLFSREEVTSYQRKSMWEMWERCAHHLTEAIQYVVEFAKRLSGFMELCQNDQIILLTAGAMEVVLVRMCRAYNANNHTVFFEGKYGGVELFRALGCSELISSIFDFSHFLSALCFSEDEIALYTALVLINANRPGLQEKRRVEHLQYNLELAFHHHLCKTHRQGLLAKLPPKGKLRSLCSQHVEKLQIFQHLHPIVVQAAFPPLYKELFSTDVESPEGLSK
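Compounds are pin-transferred onto Drosophila Schneider cells expressing a copper-inducible Gal4–ROR gamma transactivation domain fusion. After 1 hr, copper sulfate is added to 700 uM final; luciferase is read 20 hr later.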
Gal4-VP16 FLuc: counter-screen for ROR gamma inhibitors: Gal4-VP16 reporter. Drosophila S2 Gal4-VP16 UAS-luciferase, luminescence, 20 h. Potency, µM (doses to about 53.6 µM), without a hit: at the highest dose activity, negative = inhibition, most hits filed as inhibitors. 3.5% of 310,000 active. AID 2546;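 note: Gal4-VP16 expression switched on by copper sulfate through the metallothionein promoter; potency is the fitted concentration of half-maximal effect; nearly all actives have a fitted effect of over 50% in size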
DT40 TDP1 no CPT: qHTS for Inhibitors of human tyrosyl-DNA phosphodiesterase 1 (TDP1): qHTS in cells in absence of CPT | Potency, µM (highest dose often 46.2 µM), for inactives: at the top dose activity change, negative = growth inhibition, most hits filed as inhibitors | 15% of 420,000 active | DT40 Tdp1-/- hTDP1 cells, no CPT, ATP luminescence, 48 h; note: potency is the fitted concentration of half-maximal effect; nearly all actives have a fitted effect of over 55% in size
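Cells were dispensed at 400 per well, compounds added by pin tool, plates incubated ≥48 hr at 37 °C, then CellTiter-Glo added for 30 min at room temperature before luminescence reading. Line: DT40 Tdp1-/- complemented with hTDP1; camptothecin omitted.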
IL-1B inflam inh: inhibitors of inflammasome signaling (IL-1 beta secretion); THP-1 LPS/ATP IL-1B secretion, AlphaLISA, 16 h; hits give low values; activity change, % at 57.5 µM; 4.7% of 360,000 active; AID 743279; in the data active = activity change below about -50%; inconclusive = mostly about -30% to -49%
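Secreted IL-1B measured by AlphaLISA bead assay after 16 h compound exposure of THP-1 cells; compounds (final up to 57.5 uM) added 1 h before LPS (250 ng/mL) and ATP (1.25 mM) stimulation; lower signal means less secretion.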
TDP1 cell CPT: DT40-hTDP1 cell growth loss with CPT; chicken DT40 Tdp1-/-;hTDP1 cells + 20 nM CPT, ATP luminescence, 48 h; Potency, µM (highest dose often 46.2 µM), for the others: at the top dose activity change, negative = growth inhibition, most hits filed as inhibitors; AID 686979; 12% of 420,000 active; note: potency is the fitted concentration of half-maximal effect; nearly all actives have a fitted effect of over 55% in size
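Chicken DT40 Tdp1-/- cells complemented with human TDP1, 400 cells/well, exposed to compounds plus 20 nM camptothecin for at least 48 h at 37 C; viability read as ATP content by CellTiter-Glo luminescence.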
* marks the source's active call; other numbers are inactive results; i = inactive; ? = inconclusive; . = no result given. Unless noted, calls come from the whole dose curve; as a rule, active = well fitted curve in the direction sought with a large enough effect; inconclusive = small, poorly fitted or top-dose-only effect, or another doubt; inactive = no such curve, though single readings can be large; an effect the other way counts as inactive or inconclusive. Unless noted, % is set by controls: 0 for no effect and ±100 for the full control effect.

SMILES | LDHA inh | RORgamma inh | Gal4-VP16 FLuc | DT40 TDP1 no CPT | IL-1B inflam inh | TDP1 cell CPT
Cc1ccccc1NC(=O)CCN1CCN(C/C=C/c2ccccc2)CC1 | 0.6 | 14.2% | 0.3% | ? | ? | 20.6µM*
Cc1ccc(N2C(=O)CS(=O)C(c3ccccc3)C2=O)cc1C (stereo not drawn) | 6.2 | -2.2% | 7.2% | 14.6µM* | -9.5 | ?
CCCSc1cc(N2CCN(C)CC2)nc(-c2ccc(OC)cc2)n1 | -3.3 | 0.5% | -5.9% | ? | -56.9* | ?
COc1ccc(OC)c(NC(=S)NN2CCN(C)CC2)c1 | -2.2 | -6.2% | 5.7% | -21.9% | -24.1 | -3.3%
C=C(C)CN(CC)C(=O)c1nc(-c2cccs2)oc1C | -1.3 | . | . | . | . | .
COc1cc2nc(CN3CCC(Cc4ccccc4)CC3)[nH]c(=O)c2cc1OC | -4.8 | 11.2µM* | 3.4% | ? | 11.0 | ?
COc1ccc(S(=O)(=O)N2CCCCC2)cc1NC(=O)C1CC(=O)N(Cc2ccco2)C1 (stereo not drawn) | -0.5 | . | . | 1.1% | -1.2 | 0.1%
COc1ccc(NC(=O)c2ccc3c(=O)n4nc(Nc5ccccc5C)sc4nc3c2)cc1Cl | -2.4 | . | . | 5.8µM* | . | 7.31µM*
O=C(C[n+]1c2ccccc2cc2ccccc21)c1ccc(F)cc1 | -44.9* | . | . | 10µM* | . | ?
COc1ccc(-c2ccnc(SCC(=O)c3ccc(Cl)cc3)n2)cc1 | -3.6 | -27.5% | -22.2% | ? | -7.7 | -25.9%
COc1ccc(C(=O)NNC(=O)c2ccccn2)cc1 | -1.7 | 7.08µM* | 5.62µM* | -25.0% | -18.0 | -17.4%
CC(=O)Nc1ccc(C(=O)NC(CC(=O)O)c2ccc(C(C)(C)C)cc2)cc1 (stereo not drawn) | 4.8 | . | . | . | . | .
O=[N+]([O-])c1ccc(-c2cn3nc(-c4ccccc4)c(-c4ccccc4)nc3n2)cc1 | -3.6 | -2.7% | 3.4% | ? | . | 4.4%
COc1ccccc1-c1nc2c(c(SCc3cc(C)ccc3C)n1)Cc1c(CO)cnc(C)c1O2 | -7.9 | . | . | 10.3µM* | . | 9.2µM*
CCCCNC(=O)c1nc(C2CCN(S(=O)(=O)c3ccccc3)CC2)oc1-c1cccc(C(F)(F)F)c1 | -11.4 | . | . | -19.5% | -23.9 | ?
CCc1ccc(C(=O)CSC2=C(C#N)C(c3ccco3)C(C(C)=O)=C(C)N2)cc1 (stereo not drawn) | 3.3 | 6.31µM* | ? | ? | . | ?
COc1ccc(-c2cn3nc(N4CCCC(C(=O)Nc5cc(C)cc(C)c5)C4)sc3n2)cc1 (stereo not drawn) | -15.8 | . | . | 8.2µM* | . | 8.2µM*
O=C(c1ccc(NS(=O)(=O)c2ccc3c(c2)OCCO3)cc1)N1CCCCC1 | -8.1 | ? | -27.4% | 20.6µM* | ? | ?
Cc1ccc(Cl)cc1N1CCN(S(=O)(=O)c2ccc(-c3cnc(C4CC4)o3)cc2)CC1 | -3.1 | . | . | 13µM* | . | ?
CCN1CCN(CCCN(Cc2ccco2)C(=S)Nc2ccc(C)c(Cl)c2)CC1 | -4.0 | 11.9% | 0.0% | ? | ? | -18.0%
O=C(Nc1cccc(S(=O)(=O)N2CCCC2)c1)[C@@H]1O[C@H](CO)[C@@H](O)[C@H]1O | -7.8 | . | . | -0.5% | -76.1* | 5.4%
Cc1ccccc1-c1nc2scc(CCNC(=O)C(=O)Nc3ccc4c(c3)OCCO4)n2n1 | -9.2 | . | . | . | . | .
C=C1C(=C/C=C2\CCC[C@]3(C)[C@@H]([C@H](C)/C=C/[C@@H](O)C4CC4)CC[C@@H]23)C[C@@H](O)C[C@@H]1O | . | . | . | 26.6µM* | . | 23.7µM*
Cc1ccc(S(=O)(=O)c2nc(S(C)(=O)=O)sc2N2CCOCC2)cc1 | 0.4 | -19.3% | 12.0% | 9.6% | -59.1* | -20.0%
C=CC(=O)N(CCC)C(c1ccccc1)c1ccccc1OC (stereo not drawn) | 0.8 | . | . | 14.6µM* | -27.0 | 16.4µM*
SMILES | LDHA inh | RORgamma inh | Gal4-VP16 FLuc | DT40 TDP1 no CPT | IL-1B inflam inh | TDP1 cell CPT
COc1ccc(OCC(=O)Nc2cc3c(cc2C(=O)c2ccc(C)cc2)OCCO3)cc1 | -8.7 | . | . | . | . | .
CN(C)CCN1CCN(C2CN(C3CCCCC3)S(=O)(=O)C2)CC1 (stereo not drawn) | -4.2 | . | . | -7.1% | 22.8 | ?
COc1ccc(-c2nc(Cn3c(SCc4cccc(F)c4)nc4ccncc43)c(C)o2)cc1OC | -2.6 | -103.9% | ? | ? | ? | ?
O=C1N(c2ccccc2)C(c2ccc(Cl)cc2)N2CCCN12 (stereo not drawn) | -1.6 | 22.1% | -8.2% | -21.5% | i | 1.5%
O=C1CC2CS(=O)(=O)CC2N1c1ccc(N2CCOCC2)cc1 (stereo not drawn) | -1.1 | . | . | . | . | .
COc1ccc(CN=C(N)N=C(N)N)cc1Cl | -1.5 | 2.0% | -4.8% | 20.6µM* | 4.9 | ?
O=C(NCc1ccc2c(c1)CCN2C(=O)c1ccccc1)c1cc2ccccc2[nH]1 | -2.4 | . | . | ? | . | ?
CCOC(=O)c1cc(C)sc1NC(=S)Nc1ccccc1 | -10.3 | ? | 3.16µM* | -13.8% | 19.5 | -17.5%
NC(=O)COc1ccc(C2CC(=O)Nc3n[nH]c(Nc4ccccc4)c32)cc1 (stereo not drawn) | 13.4 | . | . | . | . | .
Cc1ccc(CCNC(=O)c2ccc3c(c2)N(Cc2ccccc2)C(=O)c2ccccc2S3=O)cc1 (stereo not drawn) | -1.4 | . | . | 14.6µM* | . | 16.4µM*
NC(CCc1ccccc1)c1csc(Nc2cnccn2)n1 (stereo not drawn) | -8.6 | . | . | 13µM* | -24.4 | 23.1µM*
Cc1ccc(CNC(=O)CN2NS(=O)(=O)c3ccccc3C2=O)cc1 | -5.0 | . | . | 0.1% | 9.7 | -11.6%
Cc1c(NC(=O)CN(c2ccc(Cl)cc2)S(C)(=O)=O)c(=O)n(-c2ccccc2)n1C | 5.0 | . | . | . | . | .
Cc1ccc(-c2noc(C3CCCN(C(=O)c4c(F)cccc4F)C3)n2)cc1 (stereo not drawn) | 0.7 | ? | ? | 20.6µM* | -17.0 | ?
Cc1c(C(=O)c2ccc(N(C)C)cc2)c2ccccn2c1CCC#N | -0.4 | 0.0% | -4.2% | ? | -73.3* | -27.9%
CCOc1ccc(C2C(=O)N(C3CCCCCC3)CC(=O)N2Cc2ccc(F)cc2)cc1OC (stereo not drawn) | -9.0 | . | . | ? | . | ?
C/C(=N/Nc1ccc(C(=O)O)cc1)c1ccc(O)c(O)c1O | 18.8 | ? | -18.0% | 14.6µM* | 4.7 | 14.6µM*
COc1ccc(OC)c(NC(=O)CN(Cc2ccc(F)cc2)C2CCCCC2)c1 | 3.9 | ? | 17.8µM* | 16.4µM* | -17.6 | ?

Compound activity deposited in PubChem by National Center for Advancing Translational Sciences (NCATS).
